Source: PubChem BioAssay AID778 (Sanford-Burnham Center for Chemical Genomics, 2007)
Hit rate of the full screen: of about 96,000 compounds, about 20,000 (21%) were called active.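 How the source made its calls: active means CYP2C19 inhibition above a set limit at 5 µM in the primary screen (cut at about 50% in these data); inactive means the rest.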 A selection follows.

target: Cytochrome P450 2C19 (Homo sapiens) (UniProt P33261); experiment: blockers of cytochrome P450 2C19 activity – biochemical, luminescence, ADME assay, primary screen (AID 778); details: CYP2C19 Supersomes, luciferin-H EGE luminescence, 30 min; at 5 µM; active compounds read high;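 further: plate controls were negative control wells for no effect and 2.5 mM tranylcypromine positive control for full effect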
Sequence (P33261 whole entry, looked up): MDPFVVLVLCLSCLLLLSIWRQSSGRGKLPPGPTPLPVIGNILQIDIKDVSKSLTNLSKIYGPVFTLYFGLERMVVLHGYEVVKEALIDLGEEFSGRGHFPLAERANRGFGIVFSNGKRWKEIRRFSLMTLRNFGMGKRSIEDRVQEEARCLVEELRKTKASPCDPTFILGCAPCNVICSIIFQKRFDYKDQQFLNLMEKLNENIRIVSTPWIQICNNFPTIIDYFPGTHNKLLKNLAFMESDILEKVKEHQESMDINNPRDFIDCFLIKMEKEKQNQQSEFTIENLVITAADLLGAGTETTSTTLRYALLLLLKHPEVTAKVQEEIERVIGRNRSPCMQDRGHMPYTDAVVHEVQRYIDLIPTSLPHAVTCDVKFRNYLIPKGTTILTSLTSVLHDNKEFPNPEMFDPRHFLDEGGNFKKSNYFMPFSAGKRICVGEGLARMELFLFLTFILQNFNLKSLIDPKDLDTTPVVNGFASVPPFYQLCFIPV

inhibition, active:
COc1ccc(C(c2nnnn2C2CCCCC2)N2CCN(c3ccccc3F)CC2)cc1 (stereo unspecified) 80.6%
CCc1cccc(C)c1NC(=O)CSc1nnc(-c2ccco2)n1N 76%
COc1ccc(NCc2nnc(SCc3ccccc3)n2-c2ccc(OC)cc2)cc1 85.8%
COc1ccccc1N1CCN(C(=O)c2cn(-c3ccccc3)nc2-c2cccnc2)CC1 93.8%
Cc1nc(Nc2ccc3c(c2)OCCO3)c2nnn(Cc3ccccc3Cl)c2n1 83.2%
Cc1cc(O)cc(O)c1C(=O)Cc1cnn(-c2ccccc2)c1 56.7%

inhibition, inactive:
COc1cc(OC)c(C(=O)NC2CCCCCC2)cc1OC 43.7%
Cn1c2c(c(=O)n(C)c1=O)CN(Cc1ccco1)CN2 0.4%
Cc1cccc(NC(=O)CN2C(=O)CNC2=O)c1 -10.1%
CCOC(=O)c1c(NC(=O)CCC(=O)NCc2ccco2)sc2c1CCCC2 10.1%
CCN(CC(=O)NC1CCS(=O)(=O)C1)c1nc(-c2cccnc2)nc2ccccc12 (stereo unspecified) 4.6%
O=c1c2c(nc3nc[nH]n13)CCC2 -17.9%
COC(=O)c1nc(NC(=O)c2ccc(Cl)cc2)n[nH]1 -2.9%
CC(C)N(C(=O)COC(=O)c1ccccc1C(=O)N1CCN(c2ccc(F)cc2)CC1)C(C)C 44.2%
CCc1nc(Nc2ccc3nccnc3c2)c2oc3ccccc3c2n1 -11.6%
OC(COCCC12CC3CC(CC(C3)C1)C2)CN1CCCCC1 (stereo unspecified) 35.1%
COc1cc(OC)cc(C(=O)Nc2ccc(-c3nc4ccccc4o3)c(O)c2)c1 22.3%
CC(=O)Nc1ccc(N2C(=O)C3C4CC(=O)C(c5ccccc54)C3C2=O)cc1 (stereo unspecified) 30.7%
CCOC(=O)c1sc(NC(=O)CSc2nc(C)cc(C(F)(F)F)n2)c(C#N)c1C 19.8%
Cc1ccc2c(NC(=O)C3CC3)cccc2n1 3.3%
COC(=O)C1=C(C)Nc2ncnn2C1c1ccco1 (stereo unspecified) -5.4%
COc1ccc(C2C(C(=O)Nc3ccccc3OC)=C(C)Nc3nnnn32)c(OC)c1 (stereo unspecified) 32.5%
NC(=NC(=O)c1ccccc1)N1CCOCC1 12%
O=C(CSc1nc(-c2ccco2)cc(C(F)(F)F)n1)N1CCc2ccccc2C1 42.7%
COc1ccc(SCc2noc(C(=O)NCC3CCCO3)c2C(=O)O)cc1 (stereo unspecified) 11.5%
CCC(C)NC(=O)CSC1=Nc2ccccc2C2=NC(CCC(=O)NCc3ccco3)C(=O)N12 (stereo unspecified) 6.1%
